# Test results reported in PubChem BioAssay (Tox21).
# Unmarked numbers belong to inactive results. Inconclusive results are not listed. Entries that show only a call come without a potency. The source made the active and inactive calls. Unless noted, calls follow the shape of the dose curve; as a rule, active = well fitted curve in the direction sought with a large enough effect in the repeat runs; inconclusive = weak or mixed curves; inactive = no such curve, though single readings can be large; an effect the other way counts as inactive or inconclusive.
# Tests used:
# [1] = qHTS assay for small molecule agonists of the p53 signaling pathway (AID 651631; calls by dose curve; also: nearly all actives have a fitted effect of over 15% in size)
# Procedure, shortened: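 Read-out is beta-lactamase FRET fluorescence measured 2 h after substrate addition at room temperature, in HCT-116 cells with a p53 response element-driven reporter exposed to compounds for 16 h at 37 °C.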
# [2] = qHTS assay for small molecules that induce genotoxicity in human embryonic kidney cells expressing luciferase-tagged ATAD5 - cell viability (AID 651634; calls by dose curve; also: nearly all actives have a fitted effect of over 25% in size)
# Procedure, shortened: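 15.5 hr compound or vehicle exposure of HEK293T cells expressing luciferase-tagged ATAD5 at 37C; live-cell protease activity is read by fluorescence after 30 min of CellTiter-Fluor.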
# [3] = qHTS assay for small molecule disruptors of the mitochondrial membrane potential - cell viability (AID 720634; calls by dose curve;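 also: human HepG2 liver cancer cells; series mostly up to about 83 µM; nearly all actives have a fitted effect of over 20% in size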)
# Procedure, shortened: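 In this qHTS format, HepG2 cells plated overnight were pinned with compound, incubated 1 hr, and assayed for ATP luminescence with CellTiter-Glo after m-MPI dye addition.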
# [4] = qHTS assay for small molecule disruptors of the mitochondrial membrane potential (AID 720635); also: potency is read from the fitted curve at half-maximal effect
# Procedure, shortened: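 HepG2 cells exposed to compound 1 hr at 37C, then Mito-MPS dye 30 min. Ratio read of aggregate (540/590 nm) versus monomer (490/535 nm) fluorescence.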
# [5] = qHTS assay to test for compound auto fluorescence at 590 nm (red) in HepG2 cells (AID 720674)
# Procedure, shortened: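 HepG2 cells, 2,000 per well in MEM with 10% FBS, attached overnight at 37 C, then got 23 nL compound or DMSO. After 1 hr at 37 C, 5% CO2, red fluorescence was read at 540/590 nm against Rose Bengal sodium as reference.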
# [6] = qHTS assay to test for compound auto fluorescence at 535 nm (green) in HepG2 cells (AID 720675)
# [7] = qHTS assay to test for compound auto fluorescence at 460 nm (blue) in HEK293 cells (AID 720678)
# Procedure, shortened: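 HEK293 cells (2,000 per well, medium with 10% dialyzed FBS) attached for 4-5 hr at 37C, then received compound and stood overnight at 37C, 5% CO2. Blue fluorescence was read at Ex/Em 405/460 nm and expressed relative to triamterene.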
# [8] = qHTS assay to test for compound auto fluorescence at 590 nm (red) in HEK293 cells (AID 720679)
# Procedure, shortened: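 HEK293 cells (2,000/well, medium with 10% dialyzed FBS) attached for 4-5 hr at 37C, received 23 nL compound and were incubated overnight at 37C, 5% CO2. Red fluorescence was then read at 540/590nm Ex/Em, referenced to Rose Bengal sodium.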
# [9] = qHTS assay to test for compound auto fluorescence at 535 nm (green) in HEK293 cells (AID 720680)
# [10] = qHTS assay to test for compound auto fluorescence at 460 nm (blue) in HEK293 cell free culture (AID 720681)
# Procedure, shortened: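 Compounds were added to cell-free DMEM with 10% FBS and fluorescence read directly. The blue channel used 405 nm excitation and 460 nm emission, with triamterene as the reference fluorophore.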
# [11] = qHTS assay to test for compound auto fluorescence at 535 nm (green) in HEK293 cell free culture (AID 720682)
# Procedure, shortened: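 Fluorescein serves as the green reference fluorophore; each compound's intrinsic emission at 535 nm (excitation 485 nm) is reported as an equivalent amount of that dye, measured in serum-containing DMEM without cells.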
# [12] = qHTS assay to test for compound auto fluorescence at 590 nm (red) in HEK293 cell free culture (AID 720683)
# Procedure, shortened: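 Cell-free wells of DMEM with 10% FBS received compound, and intrinsic fluorescence was read at excitation/emission 540/590 nm. Values expressed as equivalence to Rose Bengal sodium.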
# [13] = qHTS assay to test for compound auto fluorescence at 590 nm (red) in HepG2 cell free culture (AID 720684)
# Procedure, shortened: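 Auto fluorescence equivalency versus Rose Bengal sodium, red channel Ex/Em 540/590 nm; compounds in cell-free MEM/10% FBS; DMSO vehicle control.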
# [14] = qHTS assay to test for compound auto fluorescence at 460 nm (blue) in HepG2 cell free culture (AID 720685)
# Procedure, shortened: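 Cell-free plates of MEM plus 10% FBS received 23 nL compound or DMSO vehicle; blue-channel (405/460 nm) intensity scored against triamterene as reference fluorophore.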
# [15] = qHTS assay to test for compound auto fluorescence at 535 nm (green) in HepG2 cell free culture (AID 720686)
# [16] = qHTS assay to test for compound auto fluorescence at 460 nm (blue) in HepG2 cells (AID 720687)
# Procedure, shortened: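 HepG2 cells in MEM with 10% FBS, attached overnight at 37 C, were exposed to compound or DMSO for 1 hr at 37 C, 5% CO2. Blue fluorescence was read at 405/460 nm, with triamterene as reference fluorophore.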
# [17] = qHTS assay for small molecule agonists of the p53 signaling pathway - cell viability (AID 651633; calls by dose curve; also: nearly all actives have a fitted effect of over 30% in size; also: potency is read from the fitted curve at half-maximal effect)
# Procedure, shortened: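 p53RE-bla cells were treated with compound for 16 hours at 37 C. Cytotoxicity was then measured as CellTiter-Glo luminescence after 30 min at room temperature.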
# [18] = biological target: Glucocorticoid receptor (Homo sapiens) (UniProt P04150); assay: qHTS assay to identify small molecule agonists of the glucocorticoid receptor (GR) signaling pathway (AID 720691; active = well fitted activation curve with a large enough effect in the signal ratio in the repeat runs, not every such curve was filed as active; the % refers to the signal ratio; also: potency is read from the fitted curve at half-maximal effect)
# Procedure, shortened: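 Measures GR pathway activation through a GRE-beta-lactamase reporter stably integrated in HeLa cells, with 18 h compound treatment at 37 C and fluorescence detection using a FRET substrate.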
# [19] = biological target: Glucocorticoid receptor (Homo sapiens) (UniProt P04150); assay: qHTS assay to identify small molecule antagonists of the glucocorticoid receptor (GR) signaling pathway (AID 720692; active = well fitted inhibition curve with a large enough effect in the signal ratio in the repeat runs, not every such curve was filed as active; the % refers to the signal ratio; also: potency is read from the fitted curve at half-maximal effect)
# Procedure, shortened: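 Tox21 10K library screened in concentration-response for blockade of dexamethasone (5 nM final)-induced GRE-bla reporter activity in HeLa cells; 18 h treatment, fluorescence read.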
# [20] = qHTS assay for small molecules that induce genotoxicity in human embryonic kidney cells expressing luciferase-tagged ATAD5 (AID 651632); also: nearly all actives have a fitted effect of over 15% in size
# Procedure, shortened: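 Concentration-response screen for ATAD5 upregulation in HEK293T luciferase reporter cells; 16 hr treatment at 37C, then luminescence after 30 min with Amplite at room temperature.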
# Glucocorticoid receptor (Homo sapiens), sequence (P04150 whole entry, looked up): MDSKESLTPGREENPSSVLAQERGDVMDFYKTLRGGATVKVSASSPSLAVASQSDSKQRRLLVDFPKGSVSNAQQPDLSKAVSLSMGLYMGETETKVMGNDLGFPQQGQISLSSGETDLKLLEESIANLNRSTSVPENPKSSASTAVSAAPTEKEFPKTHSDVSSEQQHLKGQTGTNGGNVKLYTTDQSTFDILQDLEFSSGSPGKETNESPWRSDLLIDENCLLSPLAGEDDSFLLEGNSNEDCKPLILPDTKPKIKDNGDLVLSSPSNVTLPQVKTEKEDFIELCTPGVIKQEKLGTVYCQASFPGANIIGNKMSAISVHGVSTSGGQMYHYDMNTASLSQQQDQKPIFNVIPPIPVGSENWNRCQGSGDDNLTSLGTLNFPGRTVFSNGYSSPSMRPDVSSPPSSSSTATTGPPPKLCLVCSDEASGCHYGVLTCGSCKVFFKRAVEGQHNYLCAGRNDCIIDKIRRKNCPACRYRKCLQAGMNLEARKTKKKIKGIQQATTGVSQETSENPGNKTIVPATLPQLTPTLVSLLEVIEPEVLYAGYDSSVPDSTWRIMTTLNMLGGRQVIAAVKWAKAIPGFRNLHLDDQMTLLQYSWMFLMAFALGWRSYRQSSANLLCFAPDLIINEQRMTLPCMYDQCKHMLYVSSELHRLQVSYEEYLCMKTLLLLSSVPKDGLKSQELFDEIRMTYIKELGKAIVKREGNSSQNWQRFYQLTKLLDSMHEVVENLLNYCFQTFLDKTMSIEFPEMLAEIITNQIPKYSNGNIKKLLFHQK
smiles,measurement,setting,value
CC(C)(CO)[C@@H](O)C(=O)NCCC(=O)O,Potency,[1],inactive
same,Potency,[2],inactive
same,Potency,[3],inactive
same,Potency,[4],inactive
same,outcome,[5],inactive
same,outcome,[6],inactive
same,outcome,[7],inactive
same,outcome,[8],inactive
same,outcome,[9],inactive
same,outcome,[10],inactive
same,outcome,[11],inactive
same,outcome,[12],inactive
same,outcome,[13],inactive
same,outcome,[14],inactive
same,outcome,[15],inactive
same,outcome,[16],inactive
COc1ccc(S(=O)(=O)Nc2nnc(CC(C)C)s2)cc1,Potency,[1],inactive
same,Potency,[17],inactive
same,Potency,[2],inactive
same,Potency,[3],inactive
same,outcome,[5],inactive
same,outcome,[6],inactive
same,outcome,[7],inactive
same,outcome,[8],inactive
same,outcome,[9],inactive
same,outcome,[10],inactive
same,outcome,[11],inactive
same,outcome,[12],inactive
same,outcome,[13],inactive
same,outcome,[14],inactive
same,outcome,[15],inactive
same,outcome,[16],inactive
same,Potency,[18],inactive
same,Potency,[19],inactive
O=S(=O)(O)C(F)(F)F,Potency,[1],inactive
same,Potency,[17],inactive
same,Potency,[2],inactive
same,Potency,[3],inactive
same,outcome,[5],inactive
same,outcome,[6],inactive
same,outcome,[7],inactive
same,outcome,[8],inactive
same,outcome,[9],inactive
same,outcome,[10],inactive
same,outcome,[11],inactive
same,outcome,[12],inactive
same,outcome,[13],inactive
same,outcome,[14],inactive
same,outcome,[15],inactive
same,outcome,[16],inactive
same,Potency,[18],inactive
CC(C)Nc1nc(N)nc(Cl)n1,Potency,[1],inactive
same,Potency,[17],inactive
same,Potency,[2],inactive
same,Potency,[3],inactive
same,Potency,[4],inactive
same,outcome,[5],inactive
same,outcome,[6],inactive
same,outcome,[7],inactive
same,outcome,[8],inactive
same,outcome,[9],inactive
same,outcome,[10],inactive
same,outcome,[11],inactive
same,outcome,[12],inactive
same,outcome,[13],inactive
same,outcome,[14],inactive
same,outcome,[15],inactive
same,outcome,[16],inactive
same,Potency,[18],inactive
same,Potency,[19],inactive
CN1CCN(c2c(F)cc3c(=O)c(C(=O)O)cn(CCF)c3c2F)CC1,Potency,[1],inactive
same,Potency,[17],inactive
same,Potency,[3],inactive
same,Potency,[4],inactive
same,outcome,[5],inactive
same,outcome,[6],inactive
same,outcome,[7],inactive
same,outcome,[8],inactive
same,outcome,[9],inactive
same,outcome,[10],inactive
same,outcome,[11],inactive
same,outcome,[12],inactive
same,outcome,[13],inactive
same,outcome,[14],inactive
same,outcome,[15],inactive
same,outcome,[16],inactive
same,Potency,[18],inactive
same,Potency,[19],inactive
Nc1ccc2ccccc2c1S(=O)(=O)O,Potency,[1],inactive
same,Potency,[17],inactive
same,Potency,[2],inactive
same,Potency,[3],inactive
same,Potency,[4],inactive
same,outcome,[5],inactive
same,outcome,[6],inactive
same,outcome,[7],inactive
same,outcome,[8],inactive
same,outcome,[9],inactive
same,outcome,[10],inactive
same,outcome,[11],inactive
same,outcome,[12],inactive
same,outcome,[13],inactive
same,outcome,[15],inactive
same,outcome,[16],inactive
same,Potency,[18],inactive
C[C@]12CCC(=O)C=C1CC[C@@H]1[C@@H]2CC[C@@]2(C)[C@H]1CC[C@]2(O)C(=O)CO,Potency,[1],inactive
same,Potency,[17],inactive
same,Potency,[2],inactive
same,Potency,[3],inactive
same,outcome,[5],inactive
same,outcome,[6],inactive
same,outcome,[7],inactive
same,outcome,[8],inactive
same,outcome,[9],inactive
same,outcome,[10],inactive
same,outcome,[11],inactive
same,outcome,[12],inactive
same,outcome,[13],inactive
same,outcome,[14],inactive
same,outcome,[15],inactive
same,outcome,[16],inactive
same,Potency,[18],12 µM (active)
same,Potency,[19],0.338 µM (active)
Cc1nc(-c2ccccn2)ncc1C(=O)Nn1cc(C)c2cc(F)ccc21,Potency,[20],inactive
same,Potency,[17],inactive
same,Potency,[2],inactive
same,Potency,[3],inactive
same,Potency,[4],inactive
same,outcome,[5],inactive
same,outcome,[6],inactive
same,outcome,[7],inactive
same,outcome,[8],inactive
same,outcome,[10],inactive
same,outcome,[11],inactive
same,outcome,[12],inactive
same,outcome,[13],inactive
same,outcome,[14],inactive
same,outcome,[15],inactive
same,outcome,[16],inactive
same,Potency,[18],inactive
same,Potency,[19],inactive
O=CCCc1ccccc1,Potency,[20],inactive
same,Potency,[17],inactive
same,Potency,[2],inactive
same,Potency,[3],inactive
same,outcome,[5],inactive
same,outcome,[6],inactive
same,outcome,[7],inactive
same,outcome,[8],inactive
same,outcome,[9],inactive
same,outcome,[10],inactive
same,outcome,[11],inactive
same,outcome,[12],inactive
same,outcome,[13],inactive
same,outcome,[14],inactive
same,outcome,[15],inactive
same,outcome,[16],inactive
O=C1Nc2ccc([N+](=O)[O-])cc2C1=O,Potency,[20],inactive
same,Potency,[17],inactive
same,Potency,[4],68.5 µM (active)
same,outcome,[5],inactive
same,outcome,[6],inactive
same,outcome,[7],inactive
same,outcome,[8],inactive
same,outcome,[9],inactive
same,outcome,[10],inactive
same,outcome,[11],inactive
same,outcome,[12],inactive
same,outcome,[13],inactive
same,outcome,[14],inactive
same,outcome,[15],inactive
same,outcome,[16],inactive
same,Potency,[18],inactive
same,Potency,[19],inactive
CC(=O)Oc1cc(C(C)C)c(OCCN(C)C)cc1C,Potency,[20],inactive
same,Potency,[17],inactive
same,Potency,[2],inactive
same,"fluorescence, relative to Rose Bengal",[5],0.0269% [at 18.6 µM]
same,"fluorescence, % of fluorescein control",[6],0.0486% [at 18.6 µM]
same,"fluorescence, % of triamterene",[7],-0.184% [at 18.6 µM]
same,"fluorescence, % of fluorescent control",[8],-0.192% [at 18.6 µM]
same,"fluorescence, % of fluorescein",[9],-0.013% [at 18.6 µM]
same,"fluorescence, % of fluorescent control",[10],-0.142% [at 18.6 µM]
same,activity change,[11],-0.0795% [at 18.6 µM]
same,"fluorescence, % of fluorescent control",[12],-0.128% [at 18.6 µM]
same,"fluorescence, % of Rose Bengal",[13],-0.418% [at 18.6 µM]
same,"fluorescence, % of fluorescein control",[15],-0.0374% [at 18.6 µM]
same,"fluorescence, % of fluorescent control",[16],-0.0099% [at 18.6 µM]
same,Potency,[18],inactive
same,Potency,[19],inactive
O=C1CCCCCCCCCCC(=O)OCCO1,Potency,[20],inactive
same,Potency,[17],54.5 µM (active)
same,Potency,[2],inactive
same,Potency,[4],27.3 µM (active)
same,outcome,[5],inactive
same,outcome,[6],inactive
same,outcome,[7],inactive
same,outcome,[8],inactive
same,outcome,[9],inactive
same,outcome,[10],inactive
same,outcome,[11],inactive
same,outcome,[12],inactive
same,outcome,[13],inactive
same,outcome,[14],inactive
same,outcome,[15],inactive
same,outcome,[16],inactive
same,Potency,[19],inactive
CCC(=O)c1ccc2c(c1)N(CCCN(C)C)c1ccccc1S2,Potency,[20],inactive
same,Potency,[17],inactive
same,Potency,[2],inactive
same,Potency,[3],inactive
same,outcome,[5],inactive
same,outcome,[6],inactive
same,outcome,[7],inactive
same,outcome,[8],inactive
same,outcome,[9],inactive
same,outcome,[10],inactive
same,outcome,[11],inactive
same,outcome,[12],inactive
same,outcome,[13],inactive
same,outcome,[14],inactive
same,outcome,[15],inactive
same,outcome,[16],inactive
same,Potency,[18],inactive
O=[N+]([O-])c1nccn1CO[C@@H](CO)[C@H](O)CO,Potency,[20],inactive
same,Potency,[17],inactive
same,Potency,[2],inactive
same,Potency,[3],inactive
same,Potency,[4],inactive
same,outcome,[5],inactive
same,outcome,[6],inactive
same,outcome,[7],inactive
same,outcome,[8],inactive
same,outcome,[9],inactive
same,outcome,[10],inactive
same,outcome,[11],inactive
same,outcome,[12],inactive
same,outcome,[13],inactive
same,outcome,[14],inactive
same,outcome,[15],inactive
same,outcome,[16],inactive
same,Potency,[18],inactive
same,Potency,[19],inactive
